From PubChem BioAssay (NCATS)
Inconclusive results are not listed. The source made the active and inactive calls. Unless noted, calls follow the shape of the dose curve; as a rule, active = well fitted curve in the direction sought with a large enough effect; inconclusive = small, poorly fitted or top-dose-only effect, or another doubt; inactive = no such curve, though single readings can be large; an effect the other way counts as inactive or inconclusive.

Assays:
[1] = biological target: ATP-dependent 6-phosphofructokinase (Trypanosoma brucei brucei) (UniProt O15648); test: qHTS Assay to Find Inhibitors of T. brucei phosphofructokinase: hit validation (AID 492961);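 also: luminescence reports ADP formed as PFK phosphorylates fructose-6-phosphate with ATP; % is scaled to controls: 0 for no effect and ±100 for the full control effect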
Sequence of ATP-dependent 6-phosphofructokinase (Trypanosoma brucei brucei) (O15648 whole entry, looked up): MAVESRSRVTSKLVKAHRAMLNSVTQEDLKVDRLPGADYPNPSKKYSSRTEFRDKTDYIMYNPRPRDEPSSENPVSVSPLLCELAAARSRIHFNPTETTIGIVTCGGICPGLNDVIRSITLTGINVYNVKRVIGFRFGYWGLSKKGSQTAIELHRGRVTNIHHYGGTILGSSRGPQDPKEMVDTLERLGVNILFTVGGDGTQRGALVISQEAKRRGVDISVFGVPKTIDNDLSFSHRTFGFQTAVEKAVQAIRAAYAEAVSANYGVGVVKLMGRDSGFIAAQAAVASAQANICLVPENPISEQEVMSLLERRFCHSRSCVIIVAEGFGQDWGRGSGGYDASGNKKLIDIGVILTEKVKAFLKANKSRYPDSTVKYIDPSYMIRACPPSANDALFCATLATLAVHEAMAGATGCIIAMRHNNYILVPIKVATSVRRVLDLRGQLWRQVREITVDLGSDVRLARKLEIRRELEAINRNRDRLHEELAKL
Procedure, shortened: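 Compounds titrated; %activity normalized to 0x and 1x enzyme controls, curve-fitted. Readout: ADP-Glo luminescence after 45 min room-temperature reaction of 1.25 nM PFK, 0.1 mM ATP, 0.5 mM F6P, pH 8.0.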

[2] = biological target: Ubiquitin carboxyl-terminal hydrolase 1 (Homo sapiens) (UniProt O94782); test: Inhibitors of USP1/UAF1: Pilot qHTS (AID 504865);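 also: rhodamine fluorescence freed from ubiquitin-rhodamine substrate followed over time; top concentration of the series differs between compounds; % is scaled to controls: 0 for no effect and ±100 for the full control effect; nearly all actives have a fitted effect of over 35% in size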
Sequence of Ubiquitin carboxyl-terminal hydrolase 1 (Homo sapiens) (O94782 whole entry, looked up): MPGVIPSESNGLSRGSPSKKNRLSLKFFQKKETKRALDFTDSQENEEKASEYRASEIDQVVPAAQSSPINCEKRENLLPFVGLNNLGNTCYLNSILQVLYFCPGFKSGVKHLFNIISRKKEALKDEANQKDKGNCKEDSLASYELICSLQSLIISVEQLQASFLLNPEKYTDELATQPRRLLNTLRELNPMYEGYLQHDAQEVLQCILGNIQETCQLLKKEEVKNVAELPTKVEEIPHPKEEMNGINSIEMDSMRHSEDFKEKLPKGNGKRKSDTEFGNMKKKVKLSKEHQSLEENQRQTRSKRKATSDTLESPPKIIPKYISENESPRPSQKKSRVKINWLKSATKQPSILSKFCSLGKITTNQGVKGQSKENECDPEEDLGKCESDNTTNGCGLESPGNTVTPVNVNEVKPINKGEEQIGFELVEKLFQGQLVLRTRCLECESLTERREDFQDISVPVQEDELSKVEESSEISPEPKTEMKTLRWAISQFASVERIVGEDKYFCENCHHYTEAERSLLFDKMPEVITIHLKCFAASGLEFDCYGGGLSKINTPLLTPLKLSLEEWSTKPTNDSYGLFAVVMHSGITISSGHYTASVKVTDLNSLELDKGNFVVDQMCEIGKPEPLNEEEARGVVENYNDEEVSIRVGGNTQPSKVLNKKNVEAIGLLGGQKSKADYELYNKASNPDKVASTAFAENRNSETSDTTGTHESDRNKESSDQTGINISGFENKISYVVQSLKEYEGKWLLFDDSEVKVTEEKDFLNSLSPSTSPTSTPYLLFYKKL
Procedure, shortened: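 Enzyme-free wells gave the negative control, while test wells held 1nM USP1/UAF1 preincubated with compound for 15 min at room temperature. Ub-Rho at 150nM final started the reaction, and fluorescence at 480/540 nm was recorded kinetically.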

[3] = biological target: Luciferin 4-monooxygenase (Photinus pyralis) (UniProt P08659); test: Biochemical firefly luciferase enzyme assay for NPC (AID 624030);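 also: purified P. pyralis luciferase at 10 nM with luciferin and ATP substrate; 0% = DMSO and -100% = full luciferase inhibition by PTC124 control; nearly all actives have a fitted effect of over 70% in size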
Sequence of Luciferin 4-monooxygenase (Photinus pyralis) (P08659 whole entry, looked up): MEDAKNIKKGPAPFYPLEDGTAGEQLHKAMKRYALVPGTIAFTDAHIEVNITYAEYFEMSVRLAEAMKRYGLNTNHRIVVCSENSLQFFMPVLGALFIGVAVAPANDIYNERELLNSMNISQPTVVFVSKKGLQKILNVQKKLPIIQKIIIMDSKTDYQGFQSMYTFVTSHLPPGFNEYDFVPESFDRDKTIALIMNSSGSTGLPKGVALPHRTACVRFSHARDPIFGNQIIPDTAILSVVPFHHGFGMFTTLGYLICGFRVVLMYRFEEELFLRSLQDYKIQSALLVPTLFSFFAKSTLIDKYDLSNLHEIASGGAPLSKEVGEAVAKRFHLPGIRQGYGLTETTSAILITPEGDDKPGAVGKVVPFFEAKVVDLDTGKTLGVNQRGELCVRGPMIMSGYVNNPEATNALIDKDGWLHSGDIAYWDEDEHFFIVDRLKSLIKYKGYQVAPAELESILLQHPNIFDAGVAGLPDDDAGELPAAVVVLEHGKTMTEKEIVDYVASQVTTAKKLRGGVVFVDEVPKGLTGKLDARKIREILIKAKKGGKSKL
Procedure, shortened: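 Purified P. pyralis luciferase at 10 nM in 50 mM Tris Acetate (final), luminescence read within 5 minutes of enzyme addition to compounds. Activity normalised to PTC124 versus DMSO; concentration-response curves classed by r2, magnitude and activity.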

[4] = S16 Schwann cell viability assay (CellTiter-Glo assay) (AID 624031);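 also: cellular ATP luminescence as a viability measure; plate controls were DMSO-treated cells for no effect and cell-free wells for full effect; nearly all actives have a fitted effect of over 70% in size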
Procedure, shortened: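 Untransfected S16 rat Schwann cells; compound 24 h, 37 °C/5% CO2; CellTiter-Glo ATP luminescence. % activity vs no-cell wells and DMSO controls (0%); concentration-effect curves classed by r2, response magnitude, activity.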

[5] = S16 Schwann cell PMP22 intronic element firefly luciferase assay (AID 624032);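 also: plate controls were DMSO for no effect and PTC124 positive control mean for full effect; nearly all actives have a fitted effect of over 30% in size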
Procedure, shortened: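 Rat S16 Schwann cells stably carrying firefly luciferase driven by a PMP22 intronic element, in 10% FBS, treated 24 h at 37 C. ONE-Glo luminescence normalized to PTC124 control and DMSO (0%); curves classed by r2, magnitude and activity.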

[6] = S16 Schwann cell PMP22 intronic element beta-lactamase assay (AID 624044; calls by dose curve;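 also: 0% = DMSO and -100% = potassium clavulanate positive control; nearly all actives have a fitted effect of over 15% in size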); conditions: S16 rat Schwann cells, PMP22 element beta-lactamase FRET, 24 h; ratio activity, negative = inhibition: at 38.3 µM (top of the series)
Procedure, shortened: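 Rat S16 Schwann cells with beta-Lac driven by a PMP22 intronic element, compound-treated 24 h at 37 °C. LiveBLAzer FRET B/G read: 460 nm normalized to potassium clavulanate vs DMSO; 535 nm FRET as viability; concentration-effect curves classified.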

[7] = qHTS profiling for inhibitors of Plasmodium falciparum proliferation (AID 504749);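 also: 0% = DMSO vehicle and full inhibition = artemisinin control; nearly all actives have a fitted effect of over 60% in size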; conditions: P. falciparum in erythrocytes, SYBR Green DNA, 72 h, at 28.7 µM (top of the series)
Procedure, shortened: (§1)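 P. falciparum-infected erythrocytes (0.3% parasitemia, 2.5% hematocrit) incubated with compound 72 h at 37 C, 5% CO2. Parasite DNA detected by SYBR Green after lysis, overnight at room temperature; normalised to 0.29 uM artemisinin and DMSO.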

3D7 = test: as above; conditions: P. falciparum in erythrocytes, SYBR Green DNA, 72 h; series mostly up to 28.7 µM
Procedure, shortened: as §1

7G8 = test: as above; conditions: P. falciparum in erythrocytes, SYBR Green DNA, 72 h; series mostly up to 28.7 µM
Procedure, shortened: as §1

AA1029 = test: as above; conditions: P. falciparum in erythrocytes, SYBR Green DNA, 72 h; series mostly up to 28.7 µM
Procedure, shortened: as §1

AS120 = test: as above; conditions: P. falciparum in erythrocytes, SYBR Green DNA, 72 h; series mostly up to 28.7 µM
Procedure, shortened: as §1

ATS189 = test: as above; conditions: P. falciparum in erythrocytes, SYBR Green DNA, 72 h; series mostly up to 28.7 µM
Procedure, shortened: as §1

ATS95 = test: as above; conditions: P. falciparum in erythrocytes, SYBR Green DNA, 72 h; series mostly up to 28.7 µM
Procedure, shortened: as §1

C2A = test: as above; conditions: P. falciparum in erythrocytes, SYBR Green DNA, 72 h; series mostly up to 28.7 µM
Procedure, shortened: as §1

CP185 = test: as above; conditions: P. falciparum in erythrocytes, SYBR Green DNA, 72 h; series mostly up to 28.7 µM
Procedure, shortened: as §1

CP191 = test: as above; conditions: P. falciparum in erythrocytes, SYBR Green DNA, 72 h; series mostly up to 28.7 µM
Procedure, shortened: as §1

CP192 = test: as above; conditions: P. falciparum in erythrocytes, SYBR Green DNA, 72 h; series mostly up to 28.7 µM
Procedure, shortened: as §1

CP194 = test: as above; conditions: P. falciparum in erythrocytes, SYBR Green DNA, 72 h; series mostly up to 28.7 µM
Procedure, shortened: as §1

CP201 = test: as above; conditions: P. falciparum in erythrocytes, SYBR Green DNA, 72 h; series mostly up to 28.7 µM
Procedure, shortened: as §1

CP203 = test: as above; conditions: P. falciparum in erythrocytes, SYBR Green DNA, 72 h; series mostly up to 28.7 µM
Procedure, shortened: as §1

CP211 = test: as above; conditions: P. falciparum in erythrocytes, SYBR Green DNA, 72 h; series mostly up to 28.7 µM
Procedure, shortened: as §1

CP215 = test: as above; conditions: P. falciparum in erythrocytes, SYBR Green DNA, 72 h; series mostly up to 28.7 µM
Procedure, shortened: as §1

CP217 = test: as above; conditions: P. falciparum in erythrocytes, SYBR Green DNA, 72 h; series mostly up to 28.7 µM
Procedure, shortened: as §1

CP237 = test: as above; conditions: P. falciparum in erythrocytes, SYBR Green DNA, 72 h; series mostly up to 28.7 µM
Procedure, shortened: as §1

CP238 = test: as above; conditions: P. falciparum in erythrocytes, SYBR Green DNA, 72 h; series mostly up to 28.7 µM
Procedure, shortened: as §1

CP247 = test: as above; conditions: P. falciparum in erythrocytes, SYBR Green DNA, 72 h; series mostly up to 28.7 µM
Procedure, shortened: as §1

CP250 = test: as above; conditions: P. falciparum in erythrocytes, SYBR Green DNA, 72 h; series mostly up to 28.7 µM
Procedure, shortened: as §1

CP252 = test: as above; conditions: P. falciparum in erythrocytes, SYBR Green DNA, 72 h; series mostly up to 28.7 µM
Procedure, shortened: as §1

CP256 = test: as above; conditions: P. falciparum in erythrocytes, SYBR Green DNA, 72 h; series mostly up to 28.7 µM
Procedure, shortened: as §1

CP260 = test: as above; conditions: P. falciparum in erythrocytes, SYBR Green DNA, 72 h; series mostly up to 28.7 µM
Procedure, shortened: as §1

CP262 = test: as above; conditions: P. falciparum in erythrocytes, SYBR Green DNA, 72 h; series mostly up to 28.7 µM
Procedure, shortened: as §1

CP265 = test: as above; conditions: P. falciparum in erythrocytes, SYBR Green DNA, 72 h; series mostly up to 28.7 µM
Procedure, shortened: as §1

CP266 = test: as above; conditions: P. falciparum in erythrocytes, SYBR Green DNA, 72 h; series mostly up to 28.7 µM
Procedure, shortened: as §1

CP268 = test: as above; conditions: P. falciparum in erythrocytes, SYBR Green DNA, 72 h; series mostly up to 28.7 µM
Procedure, shortened: as §1

CP269 = test: as above; conditions: P. falciparum in erythrocytes, SYBR Green DNA, 72 h; series mostly up to 28.7 µM
Procedure, shortened: as §1

CP286 = test: as above; conditions: P. falciparum in erythrocytes, SYBR Green DNA, 72 h; series mostly up to 28.7 µM
Procedure, shortened: as §1

CP291 = test: as above; conditions: P. falciparum in erythrocytes, SYBR Green DNA, 72 h; series mostly up to 28.7 µM
Procedure, shortened: as §1

CP297 = test: as above; conditions: P. falciparum in erythrocytes, SYBR Green DNA, 72 h; series mostly up to 28.7 µM
Procedure, shortened: as §1

CP305 = test: as above; conditions: P. falciparum in erythrocytes, SYBR Green DNA, 72 h; series mostly up to 28.7 µM
Procedure, shortened: as §1

CP315 = test: as above; conditions: P. falciparum in erythrocytes, SYBR Green DNA, 72 h; series mostly up to 28.7 µM
Procedure, shortened: as §1

CP325 = test: as above; conditions: P. falciparum in erythrocytes, SYBR Green DNA, 72 h; series mostly up to 28.7 µM
Procedure, shortened: as §1

CP329 = test: as above; conditions: P. falciparum in erythrocytes, SYBR Green DNA, 72 h; series mostly up to 28.7 µM
Procedure, shortened: as §1

CP335 = test: as above; conditions: P. falciparum in erythrocytes, SYBR Green DNA, 72 h; series mostly up to 28.7 µM
Procedure, shortened: as §1

DFO2036 = test: as above; conditions: P. falciparum in erythrocytes, SYBR Green DNA, 72 h; series mostly up to 28.7 µM
Procedure, shortened: as §1

DIV14 = test: as above; conditions: P. falciparum in erythrocytes, SYBR Green DNA, 72 h; series mostly up to 28.7 µM
Procedure, shortened: as §1

DIV17 = test: as above; conditions: P. falciparum in erythrocytes, SYBR Green DNA, 72 h; series mostly up to 28.7 µM
Procedure, shortened: as §1

DIV30 = test: as above; conditions: P. falciparum in erythrocytes, SYBR Green DNA, 72 h; series mostly up to 28.7 µM
Procedure, shortened: as §1

Dd2 = test: as above; conditions: P. falciparum in erythrocytes, SYBR Green DNA, 72 h; series mostly up to 28.7 µM
Procedure, shortened: as §1

ECU = test: as above; conditions: P. falciparum in erythrocytes, SYBR Green DNA, 72 h; series mostly up to 28.7 µM
Procedure, shortened: as §1

FAB9 = test: as above; conditions: P. falciparum in erythrocytes, SYBR Green DNA, 72 h; series mostly up to 28.7 µM
Procedure, shortened: as §1

GB4 = test: as above; conditions: P. falciparum in erythrocytes, SYBR Green DNA, 72 h; series mostly up to 28.7 µM
Procedure, shortened: as §1

HB3 = test: as above; conditions: P. falciparum in erythrocytes, SYBR Green DNA, 72 h; series mostly up to 28.7 µM
Procedure, shortened: as §1

ICS = test: as above; conditions: P. falciparum in erythrocytes, SYBR Green DNA, 72 h; series mostly up to 28.7 µM
Procedure, shortened: as §1

JCK = test: as above; conditions: P. falciparum in erythrocytes, SYBR Green DNA, 72 h; series mostly up to 28.7 µM
Procedure, shortened: as §1

N140 = test: as above; conditions: P. falciparum in erythrocytes, SYBR Green DNA, 72 h; series mostly up to 28.7 µM
Procedure, shortened: as §1

P93_24 = test: as above; conditions: P. falciparum in erythrocytes, SYBR Green DNA, 72 h; series mostly up to 28.7 µM
Procedure, shortened: as §1

P94_40 = test: as above; conditions: P. falciparum in erythrocytes, SYBR Green DNA, 72 h; series mostly up to 28.7 µM
Procedure, shortened: as §1

PAD = test: as above; conditions: P. falciparum in erythrocytes, SYBR Green DNA, 72 h; series mostly up to 28.7 µM
Procedure, shortened: as §1

PC15 = test: as above; conditions: P. falciparum in erythrocytes, SYBR Green DNA, 72 h; series mostly up to 28.7 µM
Procedure, shortened: as §1

PC26 = test: as above; conditions: P. falciparum in erythrocytes, SYBR Green DNA, 72 h; series mostly up to 28.7 µM
Procedure, shortened: as §1

PC49 = test: as above; conditions: P. falciparum in erythrocytes, SYBR Green DNA, 72 h; series mostly up to 28.7 µM
Procedure, shortened: as §1

SC27B = test: as above; conditions: P. falciparum in erythrocytes, SYBR Green DNA, 72 h; series mostly up to 28.7 µM
Procedure, shortened: as §1

TAB109 = test: as above; conditions: P. falciparum in erythrocytes, SYBR Green DNA, 72 h; series mostly up to 28.7 µM
Procedure, shortened: as §1

TAB113 = test: as above; conditions: P. falciparum in erythrocytes, SYBR Green DNA, 72 h; series mostly up to 28.7 µM
Procedure, shortened: as §1

TAB165 = test: as above; conditions: P. falciparum in erythrocytes, SYBR Green DNA, 72 h; series mostly up to 28.7 µM
Procedure, shortened: as §1

W2 = test: as above; conditions: P. falciparum in erythrocytes, SYBR Green DNA, 72 h; series mostly up to 28.7 µM
Procedure, shortened: as §1

CC(O)C(N)C(=O)O (configuration not stated)
inactive: Potency [1] | Potency [2] | Potency [3] | Potency [4] | Potency [5] | Potency [6] | activity, negative = inhibition ([7]; parasite line A) 4.5% | activity, negative = inhibition ([7]; parasite line B) 11.6% | Potency (3D7) | Potency (7G8) | Potency (AA1029) | Potency (AS120) | Potency (ATS189) | Potency (ATS95) | Potency (C2A) | Potency (CP185) | Potency (CP191) | Potency (CP192) | Potency (CP194) | Potency (CP201) | Potency (CP203) | Potency (CP211) | Potency (CP215) | Potency (CP217) | Potency (CP237) | Potency (CP238) | Potency (CP247) | Potency (CP250) | Potency (CP252) | Potency (CP256) | Potency (CP260) | Potency (CP262) | Potency (CP265) | Potency (CP266) | Potency (CP268) | Potency (CP269) | Potency (CP286) | Potency (CP291) | Potency (CP297) | Potency (CP305) | Potency (CP315) | Potency (CP325) | Potency (CP329) | Potency (CP335) | Potency (DFO2036) | Potency (DIV14) | Potency (DIV17) | Potency (DIV30) | Potency (Dd2) | Potency (ECU) | Potency (FAB9) | Potency (GB4) | Potency (HB3) | Potency (ICS) | Potency (JCK) | Potency (N140) | Potency (P93_24) | Potency (P94_40) | Potency (PAD) | Potency (PC15) | Potency (PC26) | Potency (PC49) | Potency (SC27B) | Potency (TAB109) | Potency (TAB113) | Potency (TAB165) | Potency (W2)
